In PubChem BioAssay (NCATS):
Records with an inconclusive call do not appear. The source made the active and inactive calls. Calls come from the whole dose curve; as a rule, active = well fitted curve in the direction sought with a large enough effect; inconclusive = small, poorly fitted or top-dose-only effect, or another doubt; inactive = no such curve, though single readings can be large; an effect the other way counts as inactive or inconclusive.

Legend:
[1] = qHTS of pediatric cancer cell lines to identify multiple opportunities for drug repurposing: Primary screen for A673 cells (AID 1347092); note: nearly all actives have a fitted effect of over 45% in size; note: potency is the fitted concentration of half-maximal effect
How it was run: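 Luminescence from CellTiter-Glo, taken after 15 min at room temperature, served as the proxy for metabolically active cells following 48 h treatment. Both potency and efficacy were taken from curves fitted to the titration data.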

[2] = qHTS of pediatric cancer cell lines to identify multiple opportunities for drug repurposing: Primary screen for SK-N-MC cells (AID 1347093); note: potency is the fitted concentration of half-maximal effect
How it was run: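 Metabolically active cells were quantified by ATP-dependent luminescence (CellTiter-Glo, 15 min at room temperature) following 48 h treatment. Cells had been plated at 500-1,000 per well and settled for 5 h beforehand.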

[3] = qHTS of pediatric cancer cell lines to identify multiple opportunities for drug repurposing: Primary screen for BT-37 cells (AID 1347094); note: potency is the fitted concentration of half-maximal effect
How it was run: (§1)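 Cells plated at 500-1,000/well in growth medium, compounds added after 5 h. MIPE tested at 11 points (from 0.78 nM), NPC at 8 points (from 0.59 nM). CellTiter-Glo luminescence after 48 h; concentration-response curves from primary screen.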

[4] = qHTS of pediatric cancer cell lines to identify multiple opportunities for drug repurposing: Primary screen for NB-EBc1 cells (AID 1347095); note: potency is the fitted concentration of half-maximal effect
How it was run: as §1

[5] = qHTS of pediatric cancer cell lines to identify multiple opportunities for drug repurposing: Primary screen for U-2 OS cells (AID 1347096); note: nearly all actives have a fitted effect of over 50% in size; note: potency is the fitted concentration of half-maximal effect
How it was run: (§2)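 Cells (500-1,000/well) rested 5 h, then received compounds for 48 h; metabolically active cells were measured by CellTiter-Glo luminescence. Final concentrations spanned up to 46 µM (MIPE, 11-point) or 0.59 nM-46 µM (NPC, 8-point) in primary screens, 11-point in follow-ups.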

[6] = qHTS of pediatric cancer cell lines to identify multiple opportunities for drug repurposing: Primary screen for Saos-2 cells (AID 1347097); note: nearly all actives have a fitted effect of over 40% in size; note: potency is the fitted concentration of half-maximal effect
How it was run: as §1

[7] = qHTS of pediatric cancer cell lines to identify multiple opportunities for drug repurposing: Primary screen for SK-N-SH cells (AID 1347098); note: nearly all actives have a fitted effect of over 65% in size; note: potency is the fitted concentration of half-maximal effect
How it was run: as §2

[8] = qHTS of pediatric cancer cell lines to identify multiple opportunities for drug repurposing: Primary screen for NB1643 cells (AID 1347099); note: nearly all actives have a fitted effect of over 50% in size; note: potency is the fitted concentration of half-maximal effect
How it was run: as §1

[9] = qHTS of pediatric cancer cell lines to identify multiple opportunities for drug repurposing: Primary screen for LAN-5 cells (AID 1347100); note: potency is the fitted concentration of half-maximal effect
How it was run: as §2

[10] = qHTS of pediatric cancer cell lines to identify multiple opportunities for drug repurposing: Primary screen for BT-12 cells (AID 1347101); note: nearly all actives have a fitted effect of over 25% in size; note: potency is the fitted concentration of half-maximal effect
How it was run: as §2

[11] = qHTS of pediatric cancer cell lines to identify multiple opportunities for drug repurposing: Primary screen for Rh18 cells (AID 1347102); note: nearly all actives have a fitted effect of over 65% in size; note: potency is the fitted concentration of half-maximal effect
How it was run: as §2

[12] = qHTS of pediatric cancer cell lines to identify multiple opportunities for drug repurposing: Primary screen for RD cells (AID 1347104); note: nearly all actives have a fitted effect of over 55% in size; note: potency is the fitted concentration of half-maximal effect
How it was run: as §1

[13] = qHTS of pediatric cancer cell lines to identify multiple opportunities for drug repurposing: Primary screen for MG 63 (6-TG R) cells (AID 1347105); note: nearly all actives have a fitted effect of over 50% in size; note: potency is the fitted concentration of half-maximal effect
How it was run: as §1

[14] = qHTS of pediatric cancer cell lines to identify multiple opportunities for drug repurposing: Primary screen for control Hh wild type fibroblast cells (AID 1347106);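 note: series mostly up to about 46 µM; a drop in luminescence marks cytotoxicity and a rise apparent proliferation; nearly all actives have a fitted effect of over 55% in size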
How it was run: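 Viability after 48 h compound treatment at 37C, 500-1,000 cells/well, read as ATP luminescence with CellTiter-Glo. Primary screens used 11-point (MIPE, 0.78 nM-46 µM) or 8-point (NPC, 0.59 nM-46 µM) final concentrations; follow-up screens used 11-point dilutions.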

[15] = qHTS of pediatric cancer cell lines to identify multiple opportunities for drug repurposing: Primary screen for Rh30 cells (AID 1347107); note: nearly all actives have a fitted effect of over 75% in size; note: potency is the fitted concentration of half-maximal effect
How it was run: as §2

[16] = qHTS of pediatric cancer cell lines to identify multiple opportunities for drug repurposing: Primary screen for Rh41 cells (AID 1347108); note: nearly all actives have a fitted effect of over 70% in size; note: potency is the fitted concentration of half-maximal effect
How it was run: as §1

[17] = qHTS of pediatric cancer cell lines to identify multiple opportunities for drug repurposing: Primary screen for OHS-50 cells (AID 1347103); note: nearly all actives have a fitted effect of over 40% in size; note: potency is the fitted concentration of half-maximal effect
How it was run: as §2

[18] = qHTS of pediatric cancer cell lines to identify multiple opportunities for drug repurposing: Confirmatory screen for NB1643 cells (AID 1347109); note: potency is the fitted concentration of half-maximal effect; nearly all actives have a fitted effect of over 45% in size
How it was run: as §2

[19] = qHTS of pediatric cancer cell lines to identify multiple opportunities for drug repurposing: Confirmatory screen for A673 cells (AID 1347110);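 note: potency is the fitted concentration of half-maximal effect; cells exposed to compound for 48 h before the viability read; nearly all actives have a fitted effect of over 65% in size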
How it was run: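 qHTS titration format: primary MIPE 0.78 nM-46 µM (11 pts), NPC 0.59 nM-46 µM; confirmation 11 pts. 48 h, CTG luminescence.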

[20] = qHTS of pediatric cancer cell lines to identify multiple opportunities for drug repurposing: Confirmatory screen for SK-N-MC cells (AID 1347111);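 note: potency is the fitted concentration of half-maximal effect; cells exposed to compound for 48 h before the readout; nearly all actives have a fitted effect of over 70% in size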
How it was run: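 Seed 500-1,000 cells/well; rest 5 h at 37 degrees C. Pin-transfer compounds, 11-point titration. Incubate 48 h. Add CellTiter-Glo, 15 min RT, read luminescence.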

Measured: Potency

NCCS
inactive: [1] | [2] | [3] | [4] | [5] | [6] | [7] | [8] | [9] | [10] | [11] | [12] | [13] | [14] | [15] | [16]

CCOC(=O)O[C@]1(C(=O)OCCl)CC[C@@H]2[C@H]3CCC4=CC(=O)C=C[C@]4(C)[C@@H]3[C@@H](O)C[C@@]21C
inactive: [1] | [2] | [3] | [4] | [5] | [6] | [7] | [8] | [9] | [10] | [12] | [14] | [15] | [16]

O=C(NC1CCOCC1)c1ccc(-c2cc(-c3cn[nH]c3-c3ccccn3)ccn2)cc1
inactive: [1] | [2] | [3] | [4] | [5] | [6] | [7] | [8] | [9] | [10] | [11] | [17] | [12] | [13] | [14] | [15] | [16]

O=C(O)Cc1cccc2ccccc12
inactive: [1] | [2] | [3] | [4] | [5] | [6] | [7] | [8] | [9] | [10] | [11] | [17] | [12] | [13] | [14] | [15] | [16]

Oc1ccc(C2=Cc3ccc(O)cc3OC2)cc1
active: [1] 2.35 µM | [2] 1.66 µM | [3] 12.2 µM | [4] 1.66 µM | [6] 11.8 µM | [8] 9.35 µM | [9] 2.35 µM | [10] 4.85 µM | [12] 5.26 µM | [15] 11.8 µM | [16] 5.9 µM
inactive: [5] | [14]

COc1ccc(-c2cc(=O)c3c(O)cc(O)cc3o2)cc1O
active: [1] 4.69 µM | [2] 2.64 µM | [3] 21.7 µM | [4] 11.8 µM | [6] 18.7 µM | [7] 24.1 µM | [8] 4.69 µM | [9] 7.43 µM
inactive: [5] | [14] | [15]

CCC(CC)[C@H](NC(C)=O)[C@@H]1[C@H](O)[C@@H](C(=O)O)C[C@@H]1N=C(N)N
inactive: [1] | [2] | [3] | [4] | [5] | [6] | [7] | [8] | [9] | [10] | [12] | [13] | [14] | [15] | [16]

COc1ccc(-c2nc(N3CCOCC3)c3sc(CN(C)c4ncc(C(=O)NO)cn4)cc3n2)cn1
inactive: [14]
active: [1] 0.0935 µM | [2] 0.001 µM | [3] 0.0069 µM | [4] 0.001 µM | [5] 0.0118 µM | [6] 0.0066 µM | [7] 0.0341 µM | [8] 0.001 µM | [9] 0.001 µM | [17] 0.0011 µM | [12] 0.0166 µM | [13] 0.0296 µM | [15] 0.209 µM | [16] 0.0296 µM | [18] 0.928 µM | [19] 1.65 µM

COc1cc(Nc2ncc(F)c(Nc3ccc4c(n3)NC(=O)C(C)(C)O4)n2)cc(OC)c1OC
active: [1] 14.8 µM | [2] 0.418 µM | [4] 4.18 µM | [6] 0.935 µM | [17] 0.544 µM | [16] 2.35 µM
inactive: [3] | [5] | [7] | [14]

COc1ccc(-c2coc3cc(O)ccc3c2=O)cc1
inactive: [1] | [2] | [3] | [4] | [5] | [6] | [7] | [8] | [9] | [11] | [12] | [13] | [14] | [15] | [16]

CO[C@H]1C=CC=C(C)C(=O)NC2=CC(=O)C(NCCN(C)C)=C(C[C@@H](C)C[C@H](OC)[C@@H](O)[C@@H](C)C=C(C)[C@@H]1OC(N)=O)C2=O
active: [1] 0.0743 µM | [2] 0.187 µM | [3] 0.385 µM | [4] 0.118 µM | [5] 0.935 µM | [6] 2.35 µM | [8] 0.166 µM | [9] 0.132 µM | [10] 4.85 µM | [11] 0.132 µM | [17] 0.385 µM | [12] 0.0526 µM | [13] 18.7 µM | [15] 5.9 µM | [16] 0.59 µM | [19] 16.5 µM | [20] 0.827 µM

O=C(O)CCc1nc(-c2ccccc2)c(-c2ccccc2)o1
inactive: [1] | [2] | [3] | [4] | [5] | [6] | [8] | [9] | [11] | [17] | [12] | [14] | [15] | [16]

Cn1c(N2CCCCS2(=O)=O)nc(C(=O)NCc2ccc(F)cc2)c(O)c1=O
inactive: [1] | [2] | [3] | [4] | [5] | [7] | [8] | [9] | [10] | [11] | [17] | [12] | [13] | [14] | [15] | [16]

CC=CC(=O)N(CC)c1ccccc1C
inactive: [1] | [2] | [5] | [6] | [11] | [17] | [13] | [14] | [15] | [16]
active: [3] 30.6 µM | [4] 14.8 µM
